LAP4-GFP MLPCN: modulators of LAP4-GFP expression in yeast, primary screen, S. cerevisiae, multiplex flow cytometry, MLPCN library | 3 h; median GFP as percent of DMSO wells | GFP response vs DMSO, % at 10 µM | 320,000 compounds, 0.34% hits | AID 2023, 2009;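 active means GFP response vs DMSO above a set limit, about the screen mean plus 3 SD, cut at about 150% in these data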
RPL19A TOR yeast: RPL19A-GFP expression modulators in yeast, primary screen, cell-based, S. cerevisiae, multiplex flow cytometry, MLPCN; S. cerevisiae RPL19A-GFP strain, 3 h; stronger effect = lower value; percent response vs DMSO, % at 10 µM; 330,000 compounds, 0.3% hits;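 active means percent response vs DMSO below 50%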;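 further: median channel GFP fluorescence of the barcoded RPL19A-GFP strain; ratio of sample median GFP to plate DMSO average so 100% = DMSO; lower means less RPL19A-GFP as with rapamycin TOR inhibition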
MEP2-GFP yeast: modulators of MEP2-GFP levels in yeast, primary screen, S. cerevisiae, multiplex flow cytometry, MLPCN library. S. cerevisiae MEP2-GFP strain, 3 h; 100% = DMSO control level. GFP response vs DMSO, % at 10 µM. 330,000 compounds, 0.51% hits. AID 2016, 2009;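 active means GFP response versus DMSO above a set limit, roughly screen mean plus 3 SD, cut at about 180% in these data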;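 further: median GFP fluorescence of the barcode-gated MEP2-GFP cells per well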
AGP1 TOR yeast: modulators of AGP1-GFP expression in yeast TOR pathway, primary screen, cell-based, multiplex flow cytometry, S. cerevisiae, MLPCN library; GFP response vs DMSO, % at 10 µM; AID 2066, 2009; 320,000 compounds, 0.02% hits; 3 h; GFP as percent of DMSO wells;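 active means GFP response relative to DMSO above a set limit, near screen average plus 3 SD, cut at about 150% in these data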;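 further: median GFP channel fluorescence of the gated AGP1 strain per well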
CIT2-GFP yeast: modulators of CIT2-GFP expression in yeast, primary screen, S. cerevisiae, GFP fusion, multiplex flow cytometry, MLPCN library | S. cerevisiae CIT2-GFP strain, 3 h; 100 means same as DMSO wells | GFP response vs DMSO, % at 10 µM | 320,000 compounds, 0.065% hits;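 active means GFP response relative to DMSO above a set limit, near the screen mean plus 3 SD, cut at about 150% in these data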;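 further: ratio of well median GFP fluorescence to mean of DMSO wells on the plate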
LAP4-GFP pick2: LAP4-GFP expression modulators in yeast, confirmation, cell-based, second cherry pick, flow cytometry | shares compounds with LAP4-GFP MLPCN | S. cerevisiae LAP4-GFP strain, 3 h | GFP response vs DMSO, % at 10 µM | 590 compounds, 20% hits | AID 2621, 2010;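 active means GFP signal as percent of the solvent control above about 150%, meaning raised reporter expression, limit read from the data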;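 further: ratio of well median GFP fluorescence to plate DMSO mean so 100% = DMSO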
MEP2-GFP pick2: modulators of MEP2-GFP levels in yeast, confirmation, S. cerevisiae, flow cytometry GFP, second cherry picks. shares compounds with LAP4-GFP MLPCN. 590 compounds, 10% hits. GFP response vs DMSO, % at 10 µM. AID 2622, 2010. S. cerevisiae MEP2-GFP strain, 3 h;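 active means GFP signal above 150% of the solvent control wells, that is a rise of more than half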;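 further: median channel GFP fluorescence of all gated yeast cells per well; ratio of median GFP to plate DMSO average so 100% = DMSO level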
RPL19A-GFP pick2: RPL19A-GFP modulators in TOR pathway yeast, confirmation, cell-based, S. cerevisiae, flow cytometry, second cherry pick. shares compounds with LAP4-GFP MLPCN. S. cerevisiae RPL19A-GFP strain, 3 h; stronger effect = lower value; 100% means same as DMSO wells. GFP response vs DMSO, % at 10 µM. 590 compounds, 3% hits;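 active means under 65% GFP response relative to DMSO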;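 further: median GFP channel fluorescence per well over the all cells gate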
CIT2-GFP pick2: modulators of CIT2-GFP expression in yeast, confirmation, flow cytometry, second cherry pick, single plex. shares compounds with LAP4-GFP MLPCN. S. cerevisiae CIT2-GFP strain, 3 h; DMSO control wells read 100%. GFP response vs DMSO, % at 10 µM. 590 compounds, 8% hits;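 active means GFP response vs DMSO above about 150%, limit read from the data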;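 further: median green fluorescence per well over all gated yeast cells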
AGP1-GFP pick2: AGP1-GFP expression modulators, hit retest, confirmation, cell-based, flow cytometry, S. cerevisiae, cherry pick set 2; shares compounds with LAP4-GFP MLPCN; S. cerevisiae AGP1-GFP strain, 3 h; percent response vs DMSO, % at 10 µM; 590 tested, under 10 active;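 active means over 150 percent of DMSO response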;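 further: median GFP channel fluorescence over all cells without mother daughter split; sample median GFP divided by mean DMSO control so 100% equals DMSO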
Yeast autofluor: compound autofluorescence in yeast s288c, dose response, artefact control for yeast TOR pathway GFP screen, s288c strain. shares compounds with LAP4-GFP MLPCN. S. cerevisiae s288c, 520 nm autofluorescence, flow cytometry, 3 h; stronger effect = higher value; zero means same as solvent-only cells. fluorescence change (kMESF span) at 33 µM. 610 tested, under 10 active. AID 2757, 2010;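 active means fluorescence span over the dose series, or activity score, above about 33, limit read from the data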
s288c autofl DR: autofluorescence of compounds in yeast s288c, dose response, artefact control for yeast TOR pathway GFP screen, primary hits, KU SAR, s288c parental; shares compounds with LAP4-GFP MLPCN; S. cerevisiae s288c parental, compound autofluorescence, flow cytometry, 3 h; fluorescence change (span) at 33 µM; 110 tested, under 10 active; AID 488829, 2010;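 active means fluorescence change span, or the activity score built from it, above 25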
TORC1 bypass: wild-type yeast growth inhibition sparing TORC1 bypass cells, mechanism study for yeast TOR pathway GFP screen, BY4741 wild type, TORC1 bypass strain. shares compounds with LAP4-GFP MLPCN. S. cerevisiae BY4741 spot growth rating, 48-72 h; stronger effect = lower value. growth rating (0-3) at 30 µM. 120 tested, under 10 active. AID 504456, 2011;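 active means growth rating at most 1 for wild type yeast while the TORC1 bypass strain still grows fully, rated 3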
* = called active by the depositor; . = no result shown; + = active, no number; [ ] = another dose, or the depositor's remark. Hits are enriched below; roughly 0.92% of the tested compounds scored in any of these assays.

SMILES	LAP4-GFP MLPCN	RPL19A TOR yeast	MEP2-GFP yeast	AGP1 TOR yeast	CIT2-GFP yeast	others
Cc1ccc(-c2nn(C(C)(C)C)c3ncnc(NS(=O)(=O)c4ccc([N+](=O)[O-])cc4)c23)cc1	120	96	101	104	100
Cc1ccc(C)c(CNC(=O)Nc2ccccc2)c1	100	98	108	103	100
O=C(/C=C/c1ccccn1)c1ccc(Br)cc1O	155*	87	84	88	81	LAP4-GFP pick2=165*;MEP2-GFP pick2=119;RPL19A-GFP pick2=91;CIT2-GFP pick2=96;AGP1-GFP pick2=95;Yeast autofluor=1.5
Oc1ccc2ccccc2c1/C=N/Nc1nnc(-c2ncc[nH]2)c2ccccc12	277*	92	194*	72	111	Yeast autofluor=40*
O=C1N(c2ccccc2C(F)(F)F)O[C@@]1(c1ccccc1)C1CCCCC1	105	95	103	56	85	LAP4-GFP pick2=108;MEP2-GFP pick2=97;RPL19A-GFP pick2=105;CIT2-GFP pick2=114;AGP1-GFP pick2=97;Yeast autofluor=0
CNc1nc(N)cc(Oc2cccc(Cl)c2)n1	.	.	.	.	.	TORC1 bypass=3
COc1ccc(Cl)cc1C(Nc1cccnc1)c1ccc2cccnc2c1O (stereo unspecified)	192*	85	99	106	90	Yeast autofluor=1
O=C1CCCN2N=C(SCC(=O)N3CCCCC3)SC2=N1	92	58	143	61	97	LAP4-GFP pick2=99;MEP2-GFP pick2=102;RPL19A-GFP pick2=100;CIT2-GFP pick2=97;AGP1-GFP pick2=101
Cc1ccccc1NC(=O)COC(=O)c1ccc(S(=O)(=O)N2CCCC2)cc1	97	93	100	93	90
Cc1c(Br)c(=O)oc2c(Br)c(O)c(O)cc12	85	59	159	25	88	LAP4-GFP pick2=97;MEP2-GFP pick2=97;RPL19A-GFP pick2=98;CIT2-GFP pick2=107;AGP1-GFP pick2=101;Yeast autofluor=-0.1
Cc1ccc(NC(=O)c2cc(N3C(=O)C=CC3=O)ccc2N2CCOCC2)cc1Cl	153*	72	98	79	70	LAP4-GFP pick2=162*;MEP2-GFP pick2=183*;RPL19A-GFP pick2=80;CIT2-GFP pick2=145;AGP1-GFP pick2=92;Yeast autofluor=1.7;s288c autofl DR=1.5;TORC1 bypass=3
O=c1oc2cc(O)c(Cl)cc2c2ccccc12	94	92	93	74	82
CCC(=O)Nc1ccc(NC(=O)c2cc3ccccc3o2)c(OC)c1	101	102	99	110	104	Yeast autofluor=0.1
COc1ccc(-c2n[nH]c(C)c2-c2ccc(Cl)cc2)c(O)c1	118	55	78	49	74	LAP4-GFP pick2=112;MEP2-GFP pick2=103;RPL19A-GFP pick2=92;CIT2-GFP pick2=88;AGP1-GFP pick2=88
Cc1ccccc1CNS(=O)(=O)c1c(C(=O)N2CCCC2)c(C)n(C)c1C	101	98	106	96	102
COc1ccc(N(C)C(=O)C2CCCN2S(=O)(=O)c2cccc3nsnc23)cc1 (stereo unspecified)	99	104	108	106	106
O=S(=O)(c1ccc(F)cc1)c1snnc1-c1ccccc1	131	93	100	100	.	LAP4-GFP pick2=122;MEP2-GFP pick2=96;RPL19A-GFP pick2=97;CIT2-GFP pick2=108;AGP1-GFP pick2=94
COc1ccc(C(=O)COC(=O)c2sc(C)nc2C)cc1F	91	91	100	94	97
Cc1cc(O)c(C(=O)/C=C/c2ccc(Cl)cc2)c(=O)o1	161*	93	93	77	95	Yeast autofluor=0.61
CNc1nc(N)c([N+](=O)[O-])c(Nc2cc(OC)ccc2OC)n1	.	.	.	.	.	s288c autofl DR=0.31;TORC1 bypass=3
CN1/C(=C\C(=O)c2ccco2)C(C)(C)c2ccccc21	180*	81	102	92	96	LAP4-GFP pick2=104;MEP2-GFP pick2=105;RPL19A-GFP pick2=102;CIT2-GFP pick2=107;AGP1-GFP pick2=97
Cc1c(C(=O)N2CCCCC2)c(S(=O)(=O)NCCc2ccc(S(N)(=O)=O)cc2)c(C)n1C	88	95	95	98	104
COc1cccc(CN2C(=O)C(C)N(C(=O)c3c(F)cccc3F)c3ccccc32)c1 (stereo unspecified)	99	103	97	101	95
O=C1ON=C(c2ccccc2)/C1=C/c1ccccc1	103	97	107	94	106
O=C(CN1CCN(c2ccccn2)CC1)Nc1ccc(F)c(F)c1	86	103	102	96	104
SMILES	LAP4-GFP MLPCN	RPL19A TOR yeast	MEP2-GFP yeast	AGP1 TOR yeast	CIT2-GFP yeast	others
CC1(C)CC2CC(C)(CN2S(=O)(=O)c2ccccc2[N+](=O)[O-])C1 (stereo unspecified)	96	93	101	91	93
Nc1nc(NCc2ccccc2)nc(Nc2cccc(F)c2)c1[N+](=O)[O-]	82	88	86	85	92	s288c autofl DR=0.1;TORC1 bypass=3
O=C1NC(=Nc2ccccc2)SC1(CO)CO	107	102	117	102	113
O=C1OC(c2ccc(F)cc2)=C/C1=C\c1ccc([N+](=O)[O-])o1	291*[may fluoresce green]	136	647*[may fluoresce green]	99	217*[may fluoresce green]	LAP4-GFP pick2=667*;MEP2-GFP pick2=+;RPL19A-GFP pick2=192;CIT2-GFP pick2=991*;AGP1-GFP pick2=174*
CC(C)(C)NC(=O)C1CCN(C(=O)c2ccco2)CC1	90	103	99	97	96
Oc1ccc(/C=N/Nc2nc(-c3cccnc3)nc3ccccc23)c(O)c1	88	97	97	98	109

Bioassay records from PubChem BioAssay.
